Laboratory results published in ChEMBL document CHEMBL4303097 (2020).
In all, about 1,500 compounds were measured (“Inhibition index”: median about 0.17, highest 2% from about 1.3 on). The sample as a whole holds a higher share of the highest values than the screen did.

The molecules below were run on SARS-CoV-2 (assay: Inhibition of cell viability relative to arbidol control (inhibition index > 1 indicates higher activity) measured by fluorescence (OD590nm) in Vero E6 cells infected with SARS-CoV-2 (strain BavPat1) at MOI 0.002 after 72hrs).
Type: functional, Chlorocebus sabaeus, Vero C1008

| Compound | Inhibition index |
| --- | --- |
| C[C@@H](O)[C@H]1C(=O)N2C(C(=O)O)=C(SCCNC=N)C[C@H]12 [IMIPENEM ANHYDROUS] | 0.0698 |
| CN(C)CCc1c[nH]c2ccc(Cn3cncn3)cc12.O=C(O)c1ccccc1 [RIZATRIPTAN BENZOATE] | 0.7991 |
| CC(=O)O[C@]1(C(C)=O)CC[C@H]2[C@@H]3C=C(Cl)C4=CC(=O)C5CC5[C@]4(C)[C@H]3CC[C@@]21C (some centres not stated) | 0.4824 |
| CCCCOc1ccc(OCCCN2CCOCC2)cc1.Cl [PRAMOXINE HYDROCHLORIDE] | 0.1376 |
| CCN(CC)CC(=O)Nc1c(C)cccc1C.Cl | -0.01364 |
| NC12CC3CC(CC(C3)C1)C2.NC12CC3CC(CC(C3)C1)C2.O=C(O)/C=C\C(=O)O | 0.02174 |
| CC[C@H](C)[C@H](NC(=O)[C@H](Cc1ccc(O)cc1)NC(=O)[C@@H](NC(=O)[C@H](CCCNC(=N)N)NC(=O)[C@@H](N)CC(=O)O)C(C)C)C(=O)N[C@@H](Cc1c[nH]cn1)C(=O)N1CCC[C@H]1C(=O)N[C@@H](Cc1ccccc1)C(=O)O.O=C(O)C(F)(F)F | 0.4608 |
| NC(=O)c1cc[n+](CC2=C(C(=O)O)N3C(=O)[C@@H](NC(=O)[C@@H](c4ccccc4)S(=O)(=O)O)[C@H]3SC2)cc1.O.[Na+] | 0.1703 |
| CC1=C(/C=C/C(C)=C/C=C/C(C)=C\C(=O)O)C(C)(C)CCC1 [ISOTRETINOIN] | 1.484 |
| CCC(=O)O[C@@H]1CC(=O)O[C@H](C)C/C=C/C=C/[C@H](O)[C@H](C)C[C@H](CC=O)[C@H](O[C@@H]2O[C@H](C)[C@@H](O[C@H]3C[C@@](C)(O)[C@@H](OC(=O)CC)[C@H](C)O3)[C@H](N(C)C)[C@H]2O)[C@H]1OC [MIDECAMYCIN] | 0.09553 |
| O=C([O-])C[C@H](O)C[C@H](O)/C=C/c1c(C2CC2)nc2ccccc2c1-c1ccc(F)cc1.O=C([O-])C[C@H](O)C[C@H](O)/C=C/c1c(C2CC2)nc2ccccc2c1-c1ccc(F)cc1.[Ca+2] [PITAVASTATIN CALCIUM] | -0.03681 |
| Clc1cc(Cl)c(OCC#CI)cc1Cl [HALOPROGIN] | -0.09794 |
| CCN(CC)CCOC(=O)C(c1ccccc1)c1ccccc1.Cl [ADIPHENINE HYDROCHLORIDE] | 0.1368 |
| CC1(C)O[C@@H]2C[C@H]3[C@@H]4C[C@H](F)C5=CC(=O)C=C[C@]5(C)[C@H]4[C@@H](O)C[C@]3(C)[C@]2(C(=O)CO)O1 [FLUNISOLIDE] | 0.0848 |
| CC1(C)S[C@@H]2[C@H](NC(=O)[C@H](N)c3ccc(O)cc3)C(=O)N2[C@H]1C(=O)O [AMOXICILLIN] | 0.1371 |
| CCOc1ccc2ccccc2c1C(=O)N[C@@H]1C(=O)N2[C@@H]1SC(C)(C)[C@@H]2C(=O)[O-].O.[Na+] [NAFCILLIN SODIUM] | 0.3633 |
| CN1CCN(C(c2ccccc2)c2ccccc2)CC1.Cl [CYCLIZINE HYDROCHLORIDE] | 0.3956 |
| C[C@]12CCC3=C4CCC(=O)C=C4CC[C@H]3[C@@H]1CC[C@@]2(O)CC#N [DIENOGEST] | 0.1822 |
| CC(C)(C)NC[C@H](O)c1ccc(O)c(CO)c1.Cl [LEVALBUTEROL HYDROCHLORIDE] | 1.311 |
| CC(=O)OCC(=O)[C@@]12OC(C)(C)O[C@@H]1C[C@H]1[C@@H]3C[C@H](F)C4=CC(=O)C=C[C@]4(C)[C@@]3(F)[C@@H](O)C[C@@]12C [FLUOCINONIDE] | 0.2896 |
| C[C@]12CC[C@@H]3c4ccc(O)cc4CC[C@H]3[C@@H]1CCC2=O [ESTRONE] | 0.9303 |
| CC[C@H]1OC(=O)[C@H](C)[C@@H](O[C@H]2C[C@@](C)(OC)[C@@H](O)[C@H](C)O2)[C@H](C)[C@@H](O[C@@H]2O[C@H](C)C[C@H](N(C)C)[C@H]2O)[C@](C)(OC)C[C@@H](C)C(=O)[C@H](C)[C@@H](O)[C@]1(C)O [CLARITHROMYCIN] | 0.8598 |
